Experiment [1] can be described thus: antimalarial activity against Dd2 strain (AID 2302;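 active = growth inhibition above 50% at the single 2 µM test dose, taken to imply half-maximal potency below 2 µM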;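 note: 0% = DMSO untreated growth and 100% = chloroquine plus artemisinin killed control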). To be noted: P. falciparum Dd2 in RBCs, LDH growth readout, 72 h; at 2 µM; stronger effect = higher value.
A short description of experiment [2]: human hepatoma cell viability loss – ATP luminescence, cytotoxicity control for P. falciparum antimalarial project, primary screen (AID 2303;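 active = inhibition above 50%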;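 note: 0% = DMSO wells and 100% = digitonin-killed cells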). To be noted: HepG2 viability, 24-48 h, at 10 µM, stronger effect = higher value.
Experiment [3] addresses L-lactate dehydrogenase (Plasmodium falciparum (isolate CDC / Honduras)) (UniProt Q27743). The experiment can be described thus: PfLDH activity inhibition – cell lysate, 3D7 strain, counter-screen for P. falciparum growth inhibition project (AID 2304).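 Note: 0% = vehicle and 100% = reference inhibitor.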 To be noted: P. falciparum 3D7 crude extract, LDH APAD/NBT absorbance; at 2 µM; stronger effect = higher value. On the technique in general: A counterscreen serves to expose hits that act by an unwanted route or on another target.

Experiment [4] is described as follows: inhibition of 3D7 malaria parasite growth – strain 3D7 (AID 2306).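 Note: 0% = DMSO wells and 100% = chloroquine plus artemisinin control wells.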 The note with it: P. falciparum 3D7 erythrocytic growth, LDH absorbance, 72 h; at 2 µM; stronger effect = higher value.
The target in experiment [5] is Calcium-dependent protein kinase 1 (Plasmodium falciparum (isolate 3D7)) (UniProt P62344). The experiment in a line: PfCDPK1 kinase inhibitors, biochemical, TCAMS library (AID 1159585; cut-off not given, nearly all actives have IC50 up to about 0.98 µM;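 note: inhibitors leave more ATP so luminescence rises with inhibition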). To be noted: recombinant PfCDPK1, Kinase-Glo ATP depletion luminescence. In general terms: In Kinase-Glo more light means more ATP remaining.
Sequence of Calcium-dependent protein kinase 1 (Plasmodium falciparum (isolate 3D7)) (P62344 whole entry, looked up): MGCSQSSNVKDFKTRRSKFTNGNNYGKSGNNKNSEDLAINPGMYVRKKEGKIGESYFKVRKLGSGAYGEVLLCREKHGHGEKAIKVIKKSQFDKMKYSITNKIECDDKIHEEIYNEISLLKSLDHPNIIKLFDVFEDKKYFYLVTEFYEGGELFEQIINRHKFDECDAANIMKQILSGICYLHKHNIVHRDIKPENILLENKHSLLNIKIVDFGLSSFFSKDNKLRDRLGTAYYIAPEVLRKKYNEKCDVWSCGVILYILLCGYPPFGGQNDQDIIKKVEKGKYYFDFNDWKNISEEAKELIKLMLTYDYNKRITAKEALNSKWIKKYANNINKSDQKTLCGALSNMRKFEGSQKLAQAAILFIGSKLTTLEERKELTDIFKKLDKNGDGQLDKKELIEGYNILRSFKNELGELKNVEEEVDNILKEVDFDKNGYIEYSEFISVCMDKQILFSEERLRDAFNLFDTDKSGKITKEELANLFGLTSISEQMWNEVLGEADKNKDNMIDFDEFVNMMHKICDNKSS
Experiment [6] deals with Plasmodium falciparum protein kinase 6 (PK6, PF3D7_1337100) (UniProt Q8IDW1). The experiment can be described thus: PfPK6 kinase inhibitors, biochemical, TCAMS library (AID 1159586). To be noted: recombinant PfPK6, Kinase-Glo ATP depletion luminescence.
Sequence of Plasmodium falciparum protein kinase 6 (PK6, PF3D7_1337100) (Q8IDW1 1-305): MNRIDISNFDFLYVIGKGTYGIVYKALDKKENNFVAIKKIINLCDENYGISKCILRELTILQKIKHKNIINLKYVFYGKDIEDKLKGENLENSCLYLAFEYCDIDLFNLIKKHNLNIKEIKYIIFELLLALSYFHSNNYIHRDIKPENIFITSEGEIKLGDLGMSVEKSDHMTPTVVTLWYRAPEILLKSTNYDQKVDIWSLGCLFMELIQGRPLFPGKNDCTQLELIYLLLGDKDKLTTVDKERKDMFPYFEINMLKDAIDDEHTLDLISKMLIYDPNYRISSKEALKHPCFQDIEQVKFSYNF
In experiment [7] the target is Protein kinase 7 (PK7), Plasmodium falciparum 3D7 (PF3D7_0213400) (UniProt Q7YTF7). The experiment in a line: inhibition of Plasmodium PK7 catalytic activity – biochemical, TCAMS antimalarial set, Kinase-Glo luminescence (AID 1159587). The note with it: recombinant PfPK7, Kinase-Glo ATP depletion luminescence.
Sequence of Protein kinase 7 (PK7), Plasmodium falciparum 3D7 (PF3D7_0213400) (Q7YTF7 1-343): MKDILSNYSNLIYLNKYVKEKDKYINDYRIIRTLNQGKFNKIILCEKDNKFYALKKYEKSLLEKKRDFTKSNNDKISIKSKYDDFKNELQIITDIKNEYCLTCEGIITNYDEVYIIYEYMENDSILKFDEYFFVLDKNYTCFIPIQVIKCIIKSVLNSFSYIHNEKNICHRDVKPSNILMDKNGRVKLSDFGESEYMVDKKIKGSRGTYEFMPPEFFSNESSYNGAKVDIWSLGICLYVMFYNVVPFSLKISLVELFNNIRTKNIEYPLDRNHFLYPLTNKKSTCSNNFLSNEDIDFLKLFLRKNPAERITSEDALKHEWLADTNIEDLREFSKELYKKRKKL
The target of experiment [8] is Calcium-dependent protein kinase 4 (Plasmodium falciparum (isolate 3D7)) (UniProt Q8IBS5). The experiment can be described thus: PfCDPK4 kinase inhibitors, biochemical, TCAMS library (AID 1159588; cut-off not given, nearly all actives have IC50 up to about 0.91 µM). To be noted: recombinant PfCDPK4, Kinase-Glo ATP depletion luminescence.
Sequence of Calcium-dependent protein kinase 4 (Plasmodium falciparum (isolate 3D7)) (Q8IBS5 whole entry, looked up): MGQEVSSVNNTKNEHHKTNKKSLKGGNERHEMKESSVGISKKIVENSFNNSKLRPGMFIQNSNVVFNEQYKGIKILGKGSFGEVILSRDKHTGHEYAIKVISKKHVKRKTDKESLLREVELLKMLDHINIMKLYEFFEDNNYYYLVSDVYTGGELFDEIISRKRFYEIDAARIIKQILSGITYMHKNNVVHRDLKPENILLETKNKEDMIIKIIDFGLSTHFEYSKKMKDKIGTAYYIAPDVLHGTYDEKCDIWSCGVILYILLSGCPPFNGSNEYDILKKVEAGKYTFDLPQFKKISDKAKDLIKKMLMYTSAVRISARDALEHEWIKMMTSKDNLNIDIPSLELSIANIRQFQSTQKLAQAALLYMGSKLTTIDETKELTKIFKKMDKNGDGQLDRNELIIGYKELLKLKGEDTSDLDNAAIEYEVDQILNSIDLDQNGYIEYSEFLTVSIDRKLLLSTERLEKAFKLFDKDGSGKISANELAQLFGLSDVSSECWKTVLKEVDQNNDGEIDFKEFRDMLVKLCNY

20 compounds from PubChem BioAssay can be followed below.

The structures appear in SMILES notation. A number with no mark means an inactive call. For some of these results: Measured potencies and affinities stand elsewhere. Calls of active or inactive are those of the source. Unless noted, the rule behind the calls is not given here.

Sequence of L-lactate dehydrogenase (Plasmodium falciparum (isolate CDC / Honduras)) (Q27743 whole entry, looked up): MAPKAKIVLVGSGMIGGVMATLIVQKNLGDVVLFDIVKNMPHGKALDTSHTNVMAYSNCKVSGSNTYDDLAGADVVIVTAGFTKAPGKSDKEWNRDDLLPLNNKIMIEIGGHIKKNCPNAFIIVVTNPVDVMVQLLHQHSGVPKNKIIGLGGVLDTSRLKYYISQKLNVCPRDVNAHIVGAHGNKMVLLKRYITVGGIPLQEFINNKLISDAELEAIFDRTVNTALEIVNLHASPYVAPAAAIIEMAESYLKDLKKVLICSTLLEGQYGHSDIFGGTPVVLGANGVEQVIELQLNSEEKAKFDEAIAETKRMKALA

One may read the inhibition as the relative decrease from the control value, in per cent. `CO/C(=C\C=C\c1cc2cc(Cl)c(Cl)cc2[nH]1)C(=O)NCCCN1CC(C)N(C)CC1C` (stereo not given): the values for the growth inhibition in experiment [1] and in experiment [4] were 73% (active) and 92% (active), respectively. The inhibition is 38% in experiment [2] and -2% in experiment [3]. The outcome in experiment [5], in experiment [6], in experiment [7] and in experiment [8] was inactive.

`O=C(Cn1c(SCc2cccc(F)c2F)cc(=O)c2ccccc21)N(CCn1ccnc1)Cc1ccc(-c2ccc(C(F)(F)F)cc2)cc1`: the values for the growth inhibition in experiment [1] and in experiment [4] were 94% (active) and 100% (active), respectively. The figures for the inhibition in experiment [2] and in experiment [3] were 20% and -2%, respectively. The outcome in experiment [5], in experiment [6], in experiment [7] and in experiment [8] was inactive.

For `OC(CNc1ccnc(Nc2cccc(Cl)c2)n1)c1ccccc1C(F)(F)F` (stereo not given), the growth inhibition is 36% in experiment [1] and 95% (active) in experiment [4]. Besides, the inhibition in experiment [2] was 40%; in experiment [3], 0%. In addition, the result in experiment [5], in experiment [6], in experiment [7] and in experiment [8] was inactive.

`O=C(NCCN1CCCCC1)c1ccc(CNC(=O)c2ccc(O)c(-c3cccc(C(F)(F)F)c3)c2)cc1`: the growth inhibition in experiment [1] was 47%; in experiment [4], 94% (active). The values for the inhibition in experiment [2] and in experiment [3] were 3% and 1%, respectively. The outcome in experiment [5], in experiment [6], in experiment [7] and in experiment [8] was inactive.

Consider `CN(C)c1ccc(-c2csc(C(=O)NCC3CCN(CC4CCCCC4)C3)c2)cc1` (stereo not given), for which the results for the growth inhibition in experiment [1] and in experiment [4] were 28% and 86% (active), respectively. Besides, the results for the inhibition in experiment [2] and in experiment [3] were 35% and 1%, respectively. Further, the result in experiment [5], in experiment [6], in experiment [7] and in experiment [8] was inactive.

For `N#Cc1ccc(C=Cc2nccc3c2[nH]c2ccccc23)cc1`, the growth inhibition in experiment [1] is 28%; in experiment [4], 97% (active). Besides, the inhibition is 33% in experiment [2] and 0% in experiment [3]. Further, the result in experiment [5], in experiment [6], in experiment [7] and in experiment [8] was inactive.

Turning to `Cc1cc2c(cc1C(F)(F)F)N(C(=O)Nc1cccc(C(=O)NC3CCN(Cc4ccccc4)CC3)c1)CC2`, the figures for the growth inhibition in experiment [1] and in experiment [4] were -5% and 91% (active), respectively. In addition, the values for the inhibition in experiment [2] and in experiment [3] were 19% and -2%, respectively. Also, the outcome in experiment [5], in experiment [6], in experiment [7] and in experiment [8] was inactive.

Regarding `CN(C)CCC1CCN(CCS(=O)(=O)c2cccc(Nc3ccc(-c4ccsc4)cn3)c2)CC1`, the growth inhibition in experiment [1] is 6%; in experiment [4], 97% (active). Besides, the inhibition was 49% in experiment [2] and 0% in experiment [3]. The result in experiment [5], in experiment [6], in experiment [7] and in experiment [8] was inactive.

Take `O=C(/C=C/c1ccc(Cl)c(Cl)c1)NCCCCCN1CCC(NC(=O)Nc2ccc(Cl)c(C(F)(F)F)c2)CC1`: the growth inhibition in experiment [1] is 19%; in experiment [4], 99% (active). Besides, the inhibition in experiment [2] was 76% (active); in experiment [3] it was -1%. Also, the result in experiment [5], in experiment [6], in experiment [7] and in experiment [8] was inactive.

With `CCCc1cc(NCC)nc(Nc2ccc(F)cc2)n1`, the figures for the growth inhibition in experiment [1] and in experiment [4] were 36% and 86% (active), respectively. The values for the inhibition in experiment [2] and in experiment [3] were 16% and -1%, respectively. For the same compound, the result in experiment [5], in experiment [6], in experiment [7] and in experiment [8] was inactive.

`Cc1ccc(C(=O)N2CCc3cc4nccc(N5CCN6CCC[C@H]6C5)c4cc32)cc1`: the growth inhibition is 13% in experiment [1] and 95% (active) in experiment [4]. Moreover, the inhibition in experiment [2] was 5%; in experiment [3] it was -5%. For the same compound, the result in experiment [5], in experiment [6], in experiment [7] and in experiment [8] was inactive.

`O=C(Nc1ccc2c(c1)CCN(C1CCC1)CC2)c1ccc(-n2ccnc2)cn1`: the growth inhibition in experiment [1] was -1%; in experiment [4], 92% (active). Further, the inhibition is 8% in experiment [2] and 0% in experiment [3]. The outcome in experiment [5], in experiment [6], in experiment [7] and in experiment [8] was inactive.

Regarding `Cc1cccc2[nH]c(-c3ccc(-c4ccc(NC(=O)Nc5cccc(C#N)c5)cc4)cc3)nc12`, the results for the growth inhibition in experiment [1] and in experiment [4] were 100% (active) and 101% (active), respectively. Moreover, the inhibition in experiment [2] is 28%; in experiment [3] it was 6%. The outcome in experiment [5], in experiment [6], in experiment [7] and in experiment [8] was inactive.

Take `Oc1ccc2c(c1CNC1CCCCC1)CCCC2`: the growth inhibition was 94% (active) in experiment [1] and 98% (active) in experiment [4]. Also, the inhibition in experiment [2] was 0%; in experiment [3] it was -3%. For the same compound, the outcome in experiment [5], in experiment [6], in experiment [7] and in experiment [8] was inactive.

Turning to `CN1CCC(c2csc3ccc(NC(=O)Nc4ccc(-c5ccncc5)c5ccccc45)cc23)CC1`, the results for the growth inhibition in experiment [1] and in experiment [4] were 71% (active) and 98% (active), respectively. Also, the inhibition was 8% in experiment [2] and 0% in experiment [3]. For the same compound, the result in experiment [5], in experiment [6], in experiment [7] and in experiment [8] was inactive.

Regarding `CCOc1cc(C(=O)Nc2ccc3nc(N(CC)CC)cc(C)c3c2)cc(OCC)c1OCC`, the growth inhibition in experiment [1] is 9%; in experiment [4], 98% (active). For the same compound, the inhibition in experiment [2] was 16%; in experiment [3] it was -2%. Also, the outcome in experiment [5], in experiment [6], in experiment [7] and in experiment [8] was inactive.

Take `COc1cc(Nc2nccc(N3CCC(NC(=O)c4cc5ccccc5s4)C3)n2)cc(OC)c1OC` (stereo not given): the growth inhibition was 50% (active) in experiment [1] and 96% (active) in experiment [4]. The inhibition in experiment [2] and in experiment [3] was 2% in each case. Moreover, the outcome in experiment [5], in experiment [6], in experiment [7] and in experiment [8] was inactive.

Turning to `FC(F)(F)c1cccc(CCNc2nccc(NCc3ccc(Cl)cc3Cl)n2)c1`, the growth inhibition in experiment [1] is 59% (active); in experiment [4] it was 97% (active). In addition, the figures for the inhibition in experiment [2] and in experiment [3] were 8% and 1%, respectively. For the same compound, the outcome in experiment [5], in experiment [6], in experiment [7] and in experiment [8] was inactive.

`Cc1ccc(Cn2ncc(N3CCC(N)CC3)c(Cl)c2=O)cc1NC(=O)Nc1ccc(-c2ccccc2)cc1`: the values for the growth inhibition in experiment [1] and in experiment [4] were 25% and 90% (active), respectively. The results for the inhibition in experiment [2] and in experiment [3] were 29% and -5%, respectively. Also, the result in experiment [5], in experiment [6], in experiment [7] and in experiment [8] was inactive.

In the case of `N#Cc1cccc(C(=O)NC2CCN(CCCCCNC(=O)/C=C/c3ccc(Cl)c(Cl)c3)CC2)c1`, the results for the growth inhibition in experiment [1] and in experiment [4] were -1% and 103% (active), respectively. Besides, the results for the inhibition in experiment [2] and in experiment [3] were 11% and -9%, respectively. For the same compound, the outcome in experiment [5], in experiment [6], in experiment [7] and in experiment [8] was inactive.
